Screen size: about 420,000 compounds; about 64,000 (15%) were called active. Inconclusive results (about 27%) are left out. Only a sample is shown. A number with no mark means an inactive call. The call rests on the fitted dose curve; in most records, active means well fitted inhibition curve with a large enough effect; inconclusive means small, poorly fitted or top-dose-only effect; inactive means flat fitted curve, though single readings scatter.
Experiment: qHTS for Inhibitors of human tyrosyl-DNA phosphodiesterase 1 (TDP1): qHTS in cells in absence of CPT; further: nearly all actives have a fitted effect of over 55% in size
Settings: DT40 Tdp1-/- hTDP1 cells, no CPT, ATP luminescence, 48 h; activity change, negative = growth inhibition: at 46.2 µM (top of the series)
Text: Human tyrosyl-DNA phosphodiesterase 1 (TDP1) is a novel repair gene, and we propose to use it as a new target for anticancer drug development. TDP1 is not an essential protein, but under treatment with topoisomerase I poison (camptothecin: CPT), TDP1 works as a critical factor for cell survival. To directly identify novel TDP1 inhibitors active in a cellular environment, we have knocked-out the Tdp1 gene in chicken DT40 cells (Tdp1-/-) and generated a complemented counterpart cells that contains a stable transfection of the human TDP1 gene (Tdp1-/-;hTDP1 cells). For the primary screen, Tdp1-/-;hTDP1 cells will be exposed to small molecules in the presence or absence of CPT, and their growth kinetics will be evaluated after 48 hours by measuring ATP activity. […] The hit compounds will then be evaluated in the presence or absence of CPT using Tdp1-/- cells. […] In tertiary assays, biochemical gel-based assays will be used to assess whether the hit compounds specifically target TDP1.
To this end, we have screened this cell line against the MLSMR in two primary screens. In one screen we add CPT and in the other we screen in the absence of CPT; this AID represents the screen where CPT was absent.
NIH Chemical Genomics Center [NCGC]
NIH Molecular Libraries Probe Centers Network [MLPCN]
Assay Submitter (PI): Yves Pommier, NCI
DT40-hTDP1 cells without 20 nM Camptothecin (add 20 microL of DMSO in 1 L of cell culture medium) were dispensed at 400 cells/5microL/well in tissue culture treated 1536-well white wall/solid bottom assay plates (Greiner Bio-One North America, NC, U.S.A.) using a Multidrop Combi 8 channel dispenser (Thermo Fisher, Waltham, MA, USA). 23 nL compounds and controls were transferred using the pin tool (Kalypsys, San Diego, CA, USA) to the assay plates. The assay plates were then incubated at 37 masculineC for a minimum 48 hr. Three microL of Cell Titer Glo solution was added to the plates and incubated at RT in dark for 30 min. Luminescence was read using ViewLux (Perkin Elmer) with 1 sec exposure slow speed, high gain and 2x binning.
For CCOC(=O)C1C(=O)OC2(CCCC2)C1C(=O)OCC (stereo not drawn), the “activity change, negative = growth inhibition” value was 4.25%. In the case of CN(Cc1ccco1)S(=O)(=O)c1nnc(NC(=O)c2ccccc2)s1, the “activity change, negative = growth inhibition” value is reported as 15.1%. For O=C(CCN1C(=O)C2C3C=CC(C3)C2C1=O)Oc1ccc2ccccc2c1 (stereo not drawn), the “activity change, negative = growth inhibition” value was -4.21%. In the case of O=c1[nH]nc(CSCc2ccccc2Cl)[nH]1, the “activity change, negative = growth inhibition” value is reported as 0.525%. With CC1(C(=O)NCc2ccco2)Cc2c(-c3ccc4c(c3)OCO4)ccnc2O1 (stereo not drawn) the Potency was 0.58 µM (active). In the case of CCOC(=O)c1c(S(=O)(=O)N2CCC(C(=O)NCc3ccccc3OC)CC2)c(C)n(C)c1C, the “activity change, negative = growth inhibition” value is reported as -5.74%. With Cc1occc1-c1nnc(SCC(=O)NC2(C#N)CCCC2)n1C the “activity change, negative = growth inhibition” value was -12.1%. For Cc1ccc(/C=C2\SC(=S)N(CCC(=O)Nc3ccc(O)cc3)C2=O)cc1, the “activity change, negative = growth inhibition” value was -12.5%. With CN(C)CCCOc1ccc(-c2ccc3nccn3c2)cn1 the “activity change, negative = growth inhibition” value was -20.3%. With COc1ccc(NC(=O)C2CCCN(S(=O)(=O)c3cccc4cccnc34)C2)cc1 (stereo not drawn) the “activity change, negative = growth inhibition” value was -42.5%. With O=C(O)c1cccc(N2C(=O)Nc3ccccc3N2O)c1 the “activity change, negative = growth inhibition” value was 0.678%. With CCCc1cc(=O)n2[nH]c(SCc3ccccc3)nc2n1 the “activity change, negative = growth inhibition” value was -7.3%. With O=C(O)c1ccn(COc2ccc(Br)cc2)n1 the “activity change, negative = growth inhibition” value was -11.4%. In the case of Cn1c(=O)c2sccc2n2c(CCC(=O)NCc3ccccc3Cl)nnc12, the “activity change, negative = growth inhibition” value is reported as -28.7%. In the case of Cn1nccc1C(=O)NC1CCCc2c1cnn2-c1ccccc1F (stereo not drawn), the Potency is reported as 2.06 µM (active). With CCC(c1nnnn1Cc1ccco1)N(CCc1ccccc1)Cc1cc2cccc(C)c2[nH]c1=O (stereo not drawn) the Potency was 29.1 µM (active). For COc1ccc(NC(=O)COC(=O)c2ccc(NS(=O)(=O)/C=C/c3ccccc3)cc2)cc1, the “activity change, negative = growth inhibition” value was -29.2%. For Cc1c(Cl)cccc1NC(=O)NCCCN1CCCC1=O, the “activity change, negative = growth inhibition” value was 19.6%. With CN(CC1CCCO1)S(=O)(=O)c1ccc(C(=O)Nc2ccc([N+](=O)[O-])cc2)cc1 (stereo not drawn) the Potency was 5.8 µM (active). With COc1ccc(-c2c(C)nn3c(N4CCC(C(=O)NCCC(C)C)CC4)cc(C)nc23)cc1OC the “activity change, negative = growth inhibition” value was -14.3%. With Cc1cccnc1C(NC(=O)C1CCN(Cc2ccc(Cl)c(Cl)c2)CC1)c1ccc(Cl)cc1 (stereo not drawn) the Potency was 4.61 µM (active). In the case of COc1ccccc1C(=O)OCC(=O)NCCNC(=O)COC(=O)c1ccccc1OC, the “activity change, negative = growth inhibition” value is reported as -0.215%. In the case of CN1C[C@@H](CO)O[C@@H](n2cnc3c(N4CCN(CCO)CC4)ncnc32)C1, the “activity change, negative = growth inhibition” value is reported as -5.1%. In the case of Cc1ccc(SC(=O)COc2ccc(C)c(C)c2)cc1, the Potency is reported as “inactive”. In the case of CCN(CC(=O)Nc1ccc(NC(C)=O)cc1)C(=O)CSC(=S)N1CCCC1, the Potency is reported as 7.31 µM (active). For COc1cccc(NC(=O)CN(C)CC(=O)c2c(N)n(Cc3ccccc3)c(=O)n(C)c2=O)c1, the “activity change, negative = growth inhibition” value was 5.98%. With Cc1ccc(S(=O)(=O)N[C@@H](Cc2ccccc2)C(=O)N2CCC(C(=O)N[C@H](C(=O)O)C(C)O)CC2)cc1 (stereo partly drawn) the “activity change, negative = growth inhibition” value was 10.3%. For COc1cc(OC)cc(-c2c(-c3cccs3)c3cc(-c4ccc(OC)cc4F)ccc3n2C)c1, the Potency was 14.6 µM (active). With Cc1ccc(Nc2nc3ccccc3nc2-n2nc(C)cc2C)c(Cl)c1 the “activity change, negative = growth inhibition” value was 28%. In the case of CCOC(=O)c1cc2c(=O)n3ccccc3nc2n(CC(C)C)c1=NC(=O)c1c(-c2c(F)cccc2Cl)noc1C, the Potency is reported as 5.8 µM (active). In the case of CCc1nn(CCCC(=O)NCc2ccccc2OC)c(=O)c2cc3occc3n12, the “activity change, negative = growth inhibition” value is reported as -8.88%. In the case of CCCCCCCCCCCC(=O)O, the “activity change, negative = growth inhibition” value is reported as -27.7%. With COc1ccc(C2=NS(=O)(=O)N(C)C(C(=O)NC(C)c3ccccc3)=C2)cc1 (stereo not drawn) the “activity change, negative = growth inhibition” value was -30.1%. In the case of CN(Cc1ccccc1)S(=O)(=O)c1ccc(F)c(C(=O)Nc2cccc(Cl)c2Cl)c1, the “activity change, negative = growth inhibition” value is reported as -21.5%. In the case of Cc1ccccc1CSc1nnc(-c2cccnc2)n1N, the “activity change, negative = growth inhibition” value is reported as -16.3%. For CCOc1ccc(C(=O)NCC(=O)N2CCCCCCC2)cc1OCC, the “activity change, negative = growth inhibition” value was 0.068%. In the case of Cc1cc2oc(=O)cc(CN3CCN(S(=O)(=O)c4cccs4)CC3)c2cc1C(C)C, the Potency is reported as 20.6 µM (active). In the case of CCc1ccc(-c2nn(-c3ccccc3)cc2CSC(=N)N)cc1, the Potency is reported as 23.1 µM (active). In the case of CCOC(=O)/C(C#N)=C/c1ccc(OCC(=O)Nc2ccccc2)c(OC)c1, the “activity change, negative = growth inhibition” value is reported as -0.871%. For CCOC(=O)N1CCN(C(=O)c2ccc(S(=O)(=O)Nc3cccc(C(F)(F)F)c3)cc2)CC1, the Potency was 6.51 µM (active). In the case of CC(NC(=O)COC(=O)c1ccc(Cl)cc1O)c1ccc(F)cc1 (stereo not drawn), the “activity change, negative = growth inhibition” value is reported as -15.9%. In the case of CC(C)C(=O)NC(NC(=S)NC1CCS(=O)(=O)C1)C(Cl)(Cl)Cl (stereo not drawn), the “activity change, negative = growth inhibition” value is reported as -0.69%. With O=C(/C=C/c1ccc(Cl)cc1)NCCCn1ccnc1 the “activity change, negative = growth inhibition” value was 0.819%. For CC(=O)NC1C(Oc2ccc(C)cc2)OC2COC(c3ccco3)OC2C1O (stereo not drawn), the “activity change, negative = growth inhibition” value was -25.2%. With O=C(CN(C(=O)c1csnn1)c1cccc(Cl)c1)NC1CCCC1 the “activity change, negative = growth inhibition” value was -0.467%. In the case of Cc1ccc(C2NC(=S)NC3=C2N2CCC3CC2)cc1 (stereo not drawn), the “activity change, negative = growth inhibition” value is reported as 2.29%. In the case of Nc1cccnc1Sc1ccccc1, the “activity change, negative = growth inhibition” value is reported as -8.79%. For Nc1ccc2c(c1)C(=Cc1cccnc1)c1ccccc1-2, the “activity change, negative = growth inhibition” value was -8.08%. For CCCCCCCCC(=O)NCCOc1ccccc1, the “activity change, negative = growth inhibition” value was 2.92%. For CCCn1nnnc1NCc1ccc(CC)cc1, the “activity change, negative = growth inhibition” value was -10.5%. For CCOc1ccc(NC(=O)CC2NCCNC2=O)cc1 (stereo not drawn), the “activity change, negative = growth inhibition” value was 17.8%. For CC1CCCCC1NC(=O)COC(=O)Cc1ccc(Br)cc1 (stereo not drawn), the “activity change, negative = growth inhibition” value was 2.5%. In the case of CN1CCCC1CCO[C@@](C)(c1ccccc1)c1ccc(Cl)cc1 (stereo partly drawn), the Potency is reported as 14.6 µM (active).

Source: PubChem BioAssay AID686978 (National Center for Advancing Translational Sciences (NCATS), 2013)
On the % scale 0 is the no-effect control and ±100 the full control effect; potency means the concentration at half of the fitted maximal effect.
